The results in this text go back to PubChem BioAssay (EPA / NIEHS).

Read-out in test [1]: Human Leukocyte Antigen - DR isotype (HLADR), HLA-DRA (gene 3122)
In words: BSK_CASM3C_HLADR: BioMAP Diversity Plus: CASM3C Assay for Human Leukocyte Antigen - DR isotype (HLADR) Biomarker Activity (AID 2283043).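 Also: cell-surface HLA-DR protein level quantified by ELISA.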 To be noted: primary human coronary artery smooth muscle cells; actives raise or lower the signal.

Read-out in test [2]: Macrophage colony-stimulating factor (MCSF), CSF1 (gene 1435)
In words: BSK_CASM3C_MCSF: BioMAP Diversity Plus: CASM3C Assay for Macrophage colony-stimulating factor (MCSF) Biomarker Activity (AID 2283044).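 Also: M-CSF protein amount quantified by ELISA after 24 h exposure.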 The following applies: primary human coronary artery smooth muscle cells; actives raise or lower the signal.

Read-out in test [3]: Low-density lipoprotein receptor (LDLR), LDLR (gene 3949)
In words: BSK_CASM3C_LDLR: BioMAP Diversity Plus: CASM3C Assay for Low-density lipoprotein receptor (LDLR) Biomarker Activity (AID 2283045).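 Also: LDLR protein level on the cell surface quantified by ELISA.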 The following applies: primary human coronary artery smooth muscle cells; actives raise or lower the signal.

Read-out in test [4]: Monocyte Chemoattractant Protein-1 (MCP1), CCL2 (gene 6347)
In words: BSK_CASM3C_MCP1: BioMAP Diversity Plus: CASM3C Assay for Monocyte Chemoattractant Protein-1 (MCP1) Biomarker Activity (AID 2283046).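 Also: MCP-1 level quantified by ELISA 24 h after dosing.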 The following applies: primary human coronary artery smooth muscle cells; actives raise or lower the signal.

Test [5] in a line: BSK_CASM3C_Proliferation: Cell Proliferation Assessment in the BioMAP Diversity Plus: CASM3C Assay (AID 2283047).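 Also: sulforhodamine B total protein stain as relative cell number at 560 nm; sub-confluent cells exposed 48 h before staining; fitted both ways against DMSO so gain or loss of cell number.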 To be noted: primary human coronary artery smooth muscle cells.
Read-out in test [6]: Monokine induced gamma interferon (MIG), CXCL9 (gene 4283)
In words: BSK_CASM3C_MIG: BioMAP Diversity Plus: CASM3C Assay for Monokine induced gamma interferon (MIG) Biomarker Activity (AID 2283048).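 Also: MIG protein level measured by ELISA.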 The following applies: primary human coronary artery smooth muscle cells; actives raise or lower the signal.

Read-out in test [7]: serum amyloid A (SAA), SAA1 (gene 6288)
Put plainly: BSK_CASM3C_SAA: BioMAP Diversity Plus: CASM3C Assay for serum amyloid A (SAA) Biomarker Activity (AID 2283049). The following applies: primary human coronary artery smooth muscle cells; actives raise or lower the signal.

The nature of test [8]: BSK_CASM3C_SRB: Viability Assessment in the BioMAP Diversity Plus: CASM3C Assay (AID 2283050).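 Also: cells exposed to compound for 24 h.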 The following applies: primary human coronary artery smooth muscle cells.
Read-out in test [9]: Thrombomodulin, THBD (gene 7056)
Put plainly: BSK_CASM3C_Thrombomodulin: BioMAP Diversity Plus: CASM3C Assay for Thrombomodulin Biomarker Activity (AID 2283051).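 Also: thrombomodulin protein level measured by ELISA 24 h after dosing.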 The following applies: primary human coronary artery smooth muscle cells; actives raise or lower the signal.

Read-out in test [10]: Tissue Factor, F3 (gene 2152)
In words: BSK_CASM3C_TissueFactor: BioMAP Diversity Plus: CASM3C Assay for Tissue Factor Biomarker Activity (AID 2283052).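 Also: cell surface tissue factor protein level read by ELISA.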 The following applies: primary human coronary artery smooth muscle cells; actives raise or lower the signal.

Read-out in test [11]: Interferon-gamma inducible Protein 10 (IP10), CXCL10 (gene 3627)
Put plainly: BSK_hDFCGF_IP10: BioMAP Diversity Plus: hDFCGF Assay for Interferon-gamma inducible Protein 10 (IP10) Biomarker Activity (AID 2283053). To be noted: primary human foreskin fibroblasts; actives raise or lower the signal. The gist of the method: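 IP-10 levels, quantified by ELISA, are taken from human foreskin fibroblast cultures 24 h after chemical treatment, with DMSO serving as negative control and baseline for bidirectional analysis.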

Read-out in test [12]: Urokinase-type plasminogen activator receptor (uPAR), PLAUR (gene 5329)
Put plainly: BSK_CASM3C_uPAR: BioMAP Diversity Plus: CASM3C Assay for Urokinase-type plasminogen activator receptor (uPAR) Biomarker Activity (AID 2283054).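 Also: cell-surface uPAR protein level quantified by ELISA.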 The following applies: primary human coronary artery smooth muscle cells; actives raise or lower the signal.

Read-out in test [13]: Vascular cell adhesion molecule 1 (VCAM1), VCAM1 (gene 7412)
In words: BSK_CASM3C_VCAM1: BioMAP Diversity Plus: CASM3C Assay for Vascular cell adhesion molecule 1 (VCAM1) Biomarker Activity (AID 2283055).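 Also: VCAM-1 protein level quantified by ELISA on the cells.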 To be noted: primary human coronary artery smooth muscle cells; actives raise or lower the signal.

Read-out in test [14]: Interleukin-8 (IL8), CXCL8 (gene 3576)
In words: BSK_hDFCGF_IL8: BioMAP Diversity Plus: hDFCGF Assay for Interleukin-8 (IL8) Biomarker Activity (AID 2283058). The following applies: primary human foreskin fibroblasts; actives raise or lower the signal. The gist of the method:
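Primary human foreskin fibroblasts (hDFCGF system) dosed with chemical; IL-8 measured by ELISA 24 hours later. Bidirectional curve fitting relative to DMSO baseline; cytotoxicity tracked in parallel cultures by SRB total protein staining.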

Test [15] is described as follows: BSK_hDFCGF_Proliferation: Cell Proliferation Assessment in the BioMAP Diversity Plus: hDFCGF Assay (AID 2283059).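 Also: curves fitted for both rise and fall of signal versus DMSO baseline.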 The following applies: primary human foreskin fibroblasts. The gist of the method:
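Primary human foreskin fibroblasts, sub-confluent; […]; 10% TCA fix, 0.1% SRB stain, A560 total protein. Gain/loss fitted bidirectionally vs DMSO control.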

Read-out in test [16]: Macrophage colony-stimulating factor (MCSF), CSF1 (gene 1435)
Put plainly: BSK_hDFCGF_MCSF: BioMAP Diversity Plus: hDFCGF Assay for Macrophage colony-stimulating factor (MCSF) Biomarker Activity (AID 2283060). The following applies: primary human foreskin fibroblasts; actives raise or lower the signal. The method in brief:
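Human foreskin fibroblast primary cultures; M-CSF measured by ELISA 24 hours after chemical dosing. Bidirectional fitting relative to DMSO, with overt cytotoxicity tracked by parallel SRB total-protein staining (0.1% SRB, 10% TCA fixation, 560 nm).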

Test [17] is described as follows: BSK_hDFCGF_SRB: Viability Assessment in the BioMAP Diversity Plus: hDFCGF Assay (AID 2283061).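 Also: cells exposed to compound for 24 h before the read.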 To be noted: primary human foreskin fibroblasts. The gist of the method:
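Human foreskin fibroblasts in 96-well plates were treated 24 h. Total protein was measured by 0.1% SRB staining after 10% TCA fixation, read at 560 nm. Data were fitted bidirectionally against DMSO.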

Read-out in test [18]: TIMP metallopeptidase inhibitor 1 (TIMP1), TIMP1 (gene 7076)
In words: BSK_hDFCGF_TIMP1: BioMAP Diversity Plus: hDFCGF Assay for TIMP metallopeptidase inhibitor 1 (TIMP1) Biomarker Activity (AID 2283062). To be noted: primary human foreskin fibroblasts; actives raise or lower the signal. The gist of the method: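 Human foreskin fibroblast primary cultures dosed for 24 h; secreted/surface TIMP-1 quantified by ELISA. Bidirectional curve fitting against DMSO baseline; cytotoxicity tracked in parallel cultures by SRB total-protein staining.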

Read-out in test [19]: Epidermal growth factor receptor (EGFR), EGFR (gene 1956)
In words: BSK_hDFCGF_EGFR: BioMAP Diversity Plus: hDFCGF Assay for Epidermal growth factor receptor (EGFR) Biomarker Activity (AID 2283057). The following applies: primary human foreskin fibroblasts; actives raise or lower the signal. The gist of the method: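 Measured by ELISA: EGFR levels on primary human foreskin fibroblasts 24 h after chemical treatment, analysed relative to DMSO with bidirectional fitting.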

Read-out in test [20]: Collagen III, COL3A1 (gene 1281)
Put plainly: BSK_hDFCGF_CollagenIII: BioMAP Diversity Plus: hDFCGF Assay for Collagen III Biomarker Activity (AID 2283056). The following applies: primary human foreskin fibroblasts; actives raise or lower the signal. The method in brief:
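Human foreskin fibroblast primary cultures sampled 24 h after dosing; Collagen III quantified by ELISA. Signal fitted bidirectionally against DMSO baseline.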

Molecules are shown by their SMILES. More than one record can exist for a structure, and the calls need not agree. Activity calls are given as the source filed them. The calls were made as follows: active = hit-call score of the fitted dose curve at least 0.9, where 1 is the maximum; inactive = score below 0.9.

The term AC50 denotes the concentration giving half of the maximal activity seen.

In the case of `CNC(C)=O`, the result in [1], in test [2], in [3], in test [4], in test [5] and in [6] was inactive. Besides, the result in test [7], in [8], in test [9], in [10], in test [11] and in test [12] was inactive. The result in test [13], in test [14], in [15], in test [16], in test [17] and in test [18] was inactive.

As for `C[Si](C)(C)C(F)(F)C(F)(F)C(F)(F)F`, the result in test [1], in test [2], in test [3], in test [4], in test [5] and in test [6] was inactive. For the same molecule, the result in test [7], in test [8], in [9], in test [10], in [11] and in [12] was inactive. In addition, the outcome in test [13], in [19], in [14], in test [15], in test [17] and in test [18] was inactive. In addition, the AC50 in test [17] was 30 µM (active).

As for `CCCC(CCC)C(=O)O`, the result in test [1], in test [2], in test [3], in test [4], in test [5] and in test [6] was inactive. In addition, the outcome in test [7], in test [8], in test [9], in [10], in test [12] and in test [13] was inactive. The outcome in [20], in [14], in [15], in [16] and in test [17] was inactive.

As for `NNC(=O)c1ccncc1`, the outcome in [1], in test [2], in [3], in [4], in test [5] and in test [6] was inactive. Further, the result in [7], in test [8], in test [9], in [10], in [11] and in test [12] was inactive. The outcome in test [13], in test [14], in test [15], in test [16] and in [17] was inactive.

For the molecule `CCCCCOC(C)=O`, the outcome in [1], in test [2], in [3], in [4], in [5] and in [6] was inactive. Further, the outcome in test [7], in test [8], in [9], in test [10], in [12] and in test [13] was inactive. The result in [20], in test [14], in test [15], in test [16] and in [17] was inactive.

With `CC1(C)C(=O)N(Cl)C(=O)N1Cl`, the outcome in test [1], in [2], in test [3], in [4], in test [5] and in test [6] was inactive. For the same molecule, the outcome in [7], in test [8], in test [9], in [10], in test [12] and in [13] was inactive. For the same molecule, the result in test [20], in [19], in test [14], in test [15], in [17] and in [18] was inactive.

On to `CCCCC(CC)C(=O)OCCOCCOCCOC(=O)C(CC)CCCC` (stereo not given), for which the outcome in [1], in [2], in [3], in [4], in test [5] and in test [6] was inactive. For the same molecule, the result in test [7], in test [8], in [10], in [12], in test [13] and in test [19] was inactive. For the same molecule, the outcome in test [14], in test [17] and in test [18] was inactive. Further, the AC50 in [9] is 20 µM (active); in test [20], 20 µM (active); in test [15] it was 11 µM (active); in test [16], 10.7 µM (active).
